Screening data deposited in PubChem BioAssay by National Center for Advancing Translational Sciences (NCATS).
LDHA block: blocks human lactate dehydrogenase A | P00338 | purified LDHA, NADH/diaphorase-resazurin fluorescence; hits give low values | activity change, % (values are at about 110 or 230 µM) | hit rate 0.15% among 480,000 | AID 1347041; in the data active = activity change below about -30%; inconclusive = mostly about -25% to -30%;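 note: plate controls were DMSO wells for no effect and wells without enzyme for full effect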
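Human LDH5 (2 nM) was incubated with 0.06 mM NADH and 0.2 mM pyruvate for 5 min at room temperature in Tris pH 7.4. Remaining NADH was coupled through diaphorase/resazurin, and resorufin fluorescence was read at 0 and 20 min.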
Abeta rescue: restores growth of yeast expressing A-beta42 peptide; hit rate 0.063% among 410,000; Potency, µM (doses to about 46.1 µM), usual class: activators; yeast expressing A-beta42, growth rescue, OD600, 48 h; response scale: 0% DMSO, 100% iron-clioquinol control; note: potency is the fitted concentration of half-maximal effect; nearly all actives have a fitted effect of over 55% in size
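Growth rescue measured by 600 nm absorbance after 48 h yeast culture at 30 C with compound. Values normalized between DMSO and an equimolar ferric chloride plus clioquinol control.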
TDP43 rescue: inhibitors of TDP-43 toxicity in yeast; hit rate 1.8% among 410,000; Potency, µM (top dose mostly 46.1 µM), inactives show at the highest dose growth rescue (activation), hits mostly activators; TDP-43 expressing yeast growth rescue, BacTiter-Glo, 24 h; note: potency is the fitted concentration of half-maximal effect; % of control where 0% means no effect; nearly all actives have a fitted effect of over 50% in size
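Readout is BacTiter-Glo luminescence of cell growth, so inhibitors register as activators. TDP-43-expressing yeast at OD600=0.02 in galactose medium, after raffinose pregrowth to mid-log, were incubated with compound for 24 hr at 30 deg C.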
aSyn rescue: inhibitors of alpha-synuclein toxicity in yeast; Yeast expressing alpha-synuclein, growth rescue, BacTiter-Glo, 24 h; Potency, µM (doses to about 46.1 µM), without a hit: at the highest dose growth rescue (activation), most hits filed as activators; hit rate 0.14% among 370,000; AID 652106; note: potency is the fitted concentration of half-maximal effect; % of control where 0% means no effect; nearly all actives have a fitted effect of over 65% in size
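Rescue of yeast growth: cells expressing toxic alpha-synuclein, induced in galactose at OD600 0.02, incubated with compound 24 h at 30 C. ATP luminescence quantified growth; inhibitors of toxicity appear as activators.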
FUS suppressor: FUS proteinopathy suppression in yeast. S. cerevisiae FUS-expressing, growth rescue, OD600, 24 h. Potency, µM (highest dose often 76.6 µM), most hits filed as activators. hit rate 0.24% among 390,000;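 note: potency is the fitted concentration of half-maximal effect; plate controls were DMSO vehicle for no effect and reference control for full effect; nearly all actives have a fitted effect of over 55% in size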
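Yeast expressing FUS under galactose induction, OD 0.005 in 2% galactose medium; compounds in a dilution series, 24 h at 30C. Growth rescue by absorbance at 600 nm; CP55940 positive control, DMSO negative.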
IDH1 R132H inh: inhibitors of human mutant IDH1 R132H | IDH1-R132H enzyme, NADPH consumption, diaphorase/resazurin fluorescence | hit rate 0.093% among 390,000 | O75874 | Potency, µM (top dose mostly 76.6 µM), without a hit: at the top dose activity change, negative = inhibition, actives largely listed as inhibitors; note: potency is the fitted concentration of half-maximal effect; % is set by controls: 0 for no effect and ±100 for the full control effect; nearly all actives have a fitted effect of over 65% in size
Target sequence (O75874 whole entry R132H, stated change not applied): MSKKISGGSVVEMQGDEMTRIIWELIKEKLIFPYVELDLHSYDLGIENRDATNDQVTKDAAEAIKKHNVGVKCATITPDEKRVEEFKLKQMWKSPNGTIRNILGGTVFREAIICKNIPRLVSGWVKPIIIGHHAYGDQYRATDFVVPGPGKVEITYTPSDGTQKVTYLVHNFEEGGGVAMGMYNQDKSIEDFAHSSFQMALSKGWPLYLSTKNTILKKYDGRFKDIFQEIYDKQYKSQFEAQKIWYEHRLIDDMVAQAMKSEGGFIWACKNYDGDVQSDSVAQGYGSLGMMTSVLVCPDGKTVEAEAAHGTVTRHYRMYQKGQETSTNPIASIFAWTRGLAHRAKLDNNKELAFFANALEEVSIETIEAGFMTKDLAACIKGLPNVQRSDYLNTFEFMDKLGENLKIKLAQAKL
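IDH1-R132H (0.5 ug/mL dispensed) in pH 7.5 Tris buffer was preincubated 30 min with compound, then given a substrate mix of 0.016 mM NADPH and 2 mM alpha-KG for 80 min at room temperature; remaining NADPH was read by diaphorase/resazurin fluorescence.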
Active calls of the source: *; i = inactive; u = inconclusive; x = no result shown. Rows were chosen to be rich in hits. Some 2% of all compounds tested hit in one or more screens of this group. Unless noted, calls come from the whole dose curve; as a rule, active = well fitted curve in the direction sought with a large enough effect; inconclusive = small, poorly fitted or top-dose-only effect, or another doubt; inactive = no such curve, though single readings can be large; an effect the other way counts as inactive or inconclusive.

SMILES | LDHA block | Abeta rescue | TDP43 rescue | aSyn rescue | FUS suppressor | IDH1 R132H inh
C#CCOc1ccc2c(c1)c(C(C)=O)c(C)n2Cc1ccccc1 | 0 | i | 20µM* | -9% | i | 6%
CC(=O)O[C@@]12CO[C@@H]1C[C@H](OC1OCC(O)C(O)C1O)[C@@]1(C)C(=O)[C@H](O)C3=C(C)[C@@H](OC(=O)[C@H](O)[C@@H](NC(=O)c4ccccc4)c4ccccc4)C[C@@](O)([C@@H](OC(=O)c4ccccc4)C12)C3(C)C (some centres not stated) | 2 | i | 7% | 5% | 10µM* | -2%
Cc1cccc(-n2c(/C=C/c3ccccc3O)nc3ccccc3c2=O)c1 | -6 | i | 18% | x | i | -12%
Cc1ccc(CN2CCN(Cc3ccccc3F)CC2)cc1 | -35* | i | -6% | 8% | i | -8%
Cc1ccc2c(c1)NP(=S)(Oc1ccccc1)N2 (configuration not stated) | 2 | i | 35µM* | u | i | 5%
Cc1ccc(C)c(NC(=O)c2cn(Cc3ccccc3)nn2)c1 | 7 | x | x | x | x | x
CC(C)CC(NC(=O)CCCNC(=O)CCC(=O)OC1O[C@H]2OC3(C)CC[C@H]4[C@H](C)CCC(C1C)C24OO3)C(=O)O (some centres not stated) | -9 | i | 20µM* | -2% | i | -10%
Cc1cc(C=C2C(=O)NC(=O)NC2=O)c(C)n1-c1ccc2c(c1)OCO2 | 7 | i | -31% | 0% | x | 4%
Cc1ccc(NC(=O)CCCn2c(=O)oc3ccccc32)c(O)c1 | -2 | i | u | -1% | i | 22%
CCC(=NCCO)c1c(O)n(C2CCCCC2)c(=O)[nH]c1=O | -7 | i | 25% | 0% | i | -1%
Cc1cccc(N2C(=O)NC(=O)/C(=C\c3ccc4c(c3)CCCN4Cc3ccccc3)C2=O)c1 | -4 | i | 14% | 4% | i | 52µM*
O=C1NC(=O)C(=Cc2ccc(OCC(=O)N3CCOCC3)cc2)C(=O)N1 | 4 | i | 0% | -25% | x | 6%
O=c1oc2ccccc2c(O)c1C(c1ccccc1)c1c(O)c2ccccc2oc1=O | -10 | x | x | x | x | x
O=C(COc1ccc(Br)cc1)N1CCN(Cc2ccncc2)CC1 | -39* | i | 11% | -1% | i | 8%
CN(C)c1ccc(-[n+]2ccc(-c3cc[n+](-c4ccc(N(C)C)cc4)cc3)cc2)cc1 | 46 | x | x | x | x | x
CC(C)(C)C(=O)c1cn(Cc2ccccc2)c2ccccc12 | 4 | i | 13µM* | 0% | i | 3%
COc1ccc(/C=N/N=C(/N)N[N+](=O)[O-])c(OC)c1 | -5 | i | 14% | 1% | i | 0%
CCN1C(=O)C(O)(C(F)(F)F)c2cc(C(O)(C(=O)OC)C(F)(F)F)ccc21 (configuration not stated) | -1 | x | x | x | x | x
COc1ccc(N2C(=O)CC(N3CC=C(c4ccccc4)CC3)C2=O)cc1 (configuration not stated) | 1 | i | 22µM* | u | i | 13%
COc1ccc(-n2c(/C=C\c3ccccc3F)nc3ccccc3c2=O)c(OC)c1 | -13 | u | 35µM* | x | u | 0%
Cc1ccccc1C(=O)Nc1ccc2nc(SCC(=O)N(C)c3ccccc3)sc2c1 | 1 | i | 35µM* | x | u | 1%
CCC(=O)c1cn(Cc2ccccc2)c2ccccc12 | -6 | i | 8.9µM* | 4% | i | 8%
Cc1ccc(C(=O)C(C)(C)NO)cc1 | -10 | x | x | x | x | x
CN1C(CC(O)c2ccccc2)CCCC1CC(O)c1ccccc1 (configuration not stated) | -2 | i | u | 3% | i | 3%
CC(C)(C)C(=O)C(Oc1ccc(Cl)cc1)n1cncn1 (configuration not stated) | -6 | i | 11µM* | u | i | 14%
SMILES | LDHA block | Abeta rescue | TDP43 rescue | aSyn rescue | FUS suppressor | IDH1 R132H inh
CCCCSc1nc2c(cnn2-c2ccccc2)c(=O)n1N | -1 | i | 16µM* | -29% | i | 13%
C[N+](C)(C)CC1CC1 | 5 | x | x | x | x | x
Clc1ccc(COc2cccc(CNC3CN4CCC3CC4)c2)c(Cl)c1 (configuration not stated) | 8 | x | x | x | x | x
O=[N+]([O-])/C=C/c1c[nH]c2ccccc12 | 8 | x | x | x | x | x
O=C(COc1ccccc1)c1cn(Cc2ccccc2)c2ccccc12 | 0 | i | 14% | 15% | i | 5%
Cc1ccc(CN(CCc2ccccc2)Cc2ccccc2)o1 | 3 | x | x | x | x | x
Cc1[nH]nc2c1C(c1ccc(-c3ccc(F)cc3)o1)SCC(=O)N2 (configuration not stated) | 22 | x | x | x | x | x
COC(=O)C1=C(c2cccc(OCc3ccccc3)c2)C[C@@H]2CC[C@H]1N2C(=O)NCc1ccc(F)cc1 | -4 | i | 23% | -13% | u | -11%
CCCCCC(=O)N[C@@H](c1ccccc1)[C@@H](O)C(=O)O[C@H]1C[C@@]2(O)[C@@H](OC(=O)c3ccccc3)C3[C@](C)(C(=O)[C@H](O)C(=C1C)C2(C)C)[C@@H](OC1OCC(O)C(O)C1O)C[C@H]1OC[C@@]31OC(C)=O (some centres not stated) | 1 | i | 10% | -1% | i | 13%
N[n+]1cn[nH]c1 | 5 | x | x | x | x | x
CC(C)(C)c1ccc(OCCON2C(=O)CCC2=O)c(Cl)c1 | 3 | i | 13µM* | 1% | i | 3%
O=C(c1cn(Cc2ccccc2)c2ccccc12)C1CC1 | -2 | i | 4% | 9% | i | 2%
CN(C)C(=O)Oc1ccc2cc(-c3ccccc3)c(=O)oc2c1 | -19 | x | x | x | x | x
COc1ccc(C(=O)C(C)(C)NO)cc1 | -7 | u | 11µM* | u | i | -1%
c1cc2c(cc1[C@H]1OCC3C1CO[C@@H]3c1ccc3c(c1)OCO3)OCO2 (some centres not stated) | -7 | i | 11µM* | 6% | u | 13%
CC(=O)O/C(=C1\CC2C3CC=C4CC(OC(C)=O)CCC4(C)C3CCC2(C)C1=O)C(F)(F)F (configuration not stated) | -2 | i | u | 13µM* | x | -1%
NC(=O)C1CCN(C(=O)c2cn(Cc3ccccc3)c3ccccc23)CC1 | -15 | x | x | x | x | x
O=C1CSC(c2ccc(Cl)cc2)c2cn[nH]c2N1 (configuration not stated) | -8 | x | x | x | x | x
CCOC(=O)c1c(C)n(Cc2ccccc2)c2ccc(OC)cc12 | -23 | x | x | x | x | x
Cc1cccc(-n2c(/C=C/c3ccco3)nc3ccccc3c2=O)c1 | 6 | x | x | x | x | x
CC1C(OC(=O)CCC(=O)NC(C)(C)CO)O[C@H]2OC3(C)CC[C@H]4[C@H](C)CCC1C24OO3 (some centres not stated) | -3 | i | 22µM* | -10% | i | -15%
COc1ccc(Nc2nc(N)nc(CSc3nc4ccccc4s3)n2)cc1 | -7 | i | 20µM* | x | u | u
